Screens (PubChem)
Compounds with a hit are over-represented: about 19% of the library has one in this group of screens.
TDP1 block: TDP1 (human) enzyme inhibition; AID 485290; Q9NUW8; recombinant TDP1, AlphaScreen DNA substrate cleavage; Potency, µM (titrated, usually from 130 µM), without a hit: top-dose activity change, negative = inhibition, most hits filed as inhibitors; 350,000 tested, 0.28% active; further: nearly all actives have a fitted effect of over 40% in size
Target sequence (Q9NUW8 whole entry, looked up): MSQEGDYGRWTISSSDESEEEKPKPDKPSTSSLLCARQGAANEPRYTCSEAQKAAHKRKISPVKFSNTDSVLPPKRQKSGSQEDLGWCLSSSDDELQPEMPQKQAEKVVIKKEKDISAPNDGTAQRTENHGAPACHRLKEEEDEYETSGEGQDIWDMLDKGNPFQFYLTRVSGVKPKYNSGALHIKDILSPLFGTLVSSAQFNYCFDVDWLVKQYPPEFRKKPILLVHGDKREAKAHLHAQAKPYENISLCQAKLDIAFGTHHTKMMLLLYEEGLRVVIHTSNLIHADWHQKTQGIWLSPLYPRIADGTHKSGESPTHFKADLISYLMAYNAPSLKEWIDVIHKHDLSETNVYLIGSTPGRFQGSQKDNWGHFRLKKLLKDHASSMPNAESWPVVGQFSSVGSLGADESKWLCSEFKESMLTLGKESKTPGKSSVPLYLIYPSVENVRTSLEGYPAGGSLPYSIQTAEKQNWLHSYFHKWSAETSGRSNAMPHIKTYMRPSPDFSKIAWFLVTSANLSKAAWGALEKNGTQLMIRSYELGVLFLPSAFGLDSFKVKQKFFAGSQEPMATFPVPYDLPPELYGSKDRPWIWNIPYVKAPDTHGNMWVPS
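Compounds were preincubated with Tdp1 (1 nM final) for 15 min at room temperature before substrate (15 nM final) started a 5 min reaction; beads (10 ug/ml final) were then added for 10 min before AlphaScreen detection.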
TDP1 cell noCPT: qHTS for Inhibitors of human tyrosyl-DNA phosphodiesterase 1 (TDP1): qHTS in cells in absence of CPT. 420,000 tested, 15% active. Potency, µM (doses to about 46.2 µM), inactives show at the top dose activity change, negative = growth inhibition, hits mostly inhibitors. AID 686978, 2013. DT40 Tdp1-/- hTDP1 cells, no CPT, ATP luminescence, 48 h; further: nearly all actives have a fitted effect of over 55% in size
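Seeded 400 DT40-hTDP1 cells/well (vehicle DMSO, no 20 nM CPT); pinned compounds; ≥48 hr at 37 °C; CellTiter-Glo luminescence as viability measure.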
DT40 TDP1 CPT: DT40-hTDP1 cell growth loss with CPT; chicken DT40 Tdp1-/-;hTDP1 cells + 20 nM CPT, ATP luminescence, 48 h; Potency, µM (top dose mostly 46.2 µM), for inactives: at the top dose activity change, negative = growth inhibition, usual class: inhibitors; 420,000 tested, 12% active; AID 686979; further: nearly all actives have a fitted effect of over 55% in size
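Cell growth measured by CellTiter-Glo luminescence after a minimum 48 h, 37 C compound exposure with 20 nM CPT in Tdp1-knockout DT40 cells stably expressing hTDP1, seeded 400/well; qHTS titration format.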
Gal4-VP16 FLuc: inhibits Gal4-VP16 luciferase reporter, ROR gamma counter-screen | Drosophila S2 Gal4-VP16 UAS-luciferase, luminescence, 20 h | Potency, µM (highest dose often 53.6 µM), for the others: top-dose activity, negative = inhibition, hits mostly inhibitors | 310,000 tested, 3.5% active;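 further: Gal4-VP16 expression switched on by copper sulfate through the metallothionein promoter; nearly all actives have a fitted effect of over 50% in size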
RORgamma inh: inhibitors of mouse ROR gamma transcriptional activity | Potency, µM (doses to about 53.6 µM), for the others: at the highest dose activity change, negative = inhibition, actives largely listed as inhibitors | AID 2551 | Drosophila S2 Gal4-RORgamma UAS-luciferase reporter, 20 h | 310,000 tested, 5.4% active | P51450; further: nearly all actives have a fitted effect of over 60% in size
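Stable Schneider cell line, Gal4 DNA-binding domain fused to ROR gamma, UAS-luciferase. Cmpd 1 hr RT → CuSO4 700 uM final → 20 hr RT → luciferase reagent 10 min → luminescence.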
The depositor's hits bear a star; ? = inconclusive; nt = no result given; [ ] = dose if it differs, or a comment. The call rests on the fitted dose curve; in most records, active means well fitted curve in the direction sought with a large enough effect; inconclusive means small, poorly fitted or top-dose-only effect, or another doubt; inactive means no such curve, though single readings can be large; an effect the other way counts as inactive or inconclusive. On the % scale 0 is the no-effect control and ±100 the full control effect; potency means the concentration at half of the fitted maximal effect.

SMILES | TDP1 block | TDP1 cell noCPT | DT40 TDP1 CPT | Gal4-VP16 FLuc | RORgamma inh
COc1ccc(CNCCC(c2ccc(C)cc2)c2ccco2)cc1 (centres undefined) | nt | 7.3µM* | 12µM* | nt | nt
C#CCCOC(=O)N1C2=NC(C(=O)OC)=C(C(=O)OC)[C@@H]3N(C)c4ccccc4[C@]23C[C@H]1C(=O)OC | 8%[12.3 µM] | -11% | -12% | 2% | 5%
C(=C\c1ccccc1)/CN1CCN(Cc2ccc3c(c2)OCO3)CC1 | nt | -29% | -9% | 1% | ?
CC1(C)CC(=O)C/C(=N/NC(=O)c2ccc(-c3ccccc3)cc2)C1 | 2% | ? | ? | 3% | 3%
COc1ccc(C(NC(=O)C2CCN(Cc3ccc(Oc4ccccc4)cc3)CC2)c2ccccn2)cc1 (centres undefined) | nt | 16µM* | 16µM* | nt | nt
CCOc1ccccc1C1CC(=O)Nc2cc(C)c(C)cc21 (centres undefined) | nt | 4.1µM* | 2.6µM* | -5% | -8%
O=C(COC(=O)c1ccc(F)c(S(=O)(=O)N2CCOCC2)c1)c1ccc(Br)cc1 | 7% | -8% | -5% | nt | nt
COc1ccc(-n2c(Cc3cccn3C)nnc2SCC(=O)Nc2nccs2)cc1 | 5% | -22% | ? | -1% | 36%
CCOc1ccc(-c2nc3c(c(SCC(=O)N4CCCCC4)n2)Cc2ccccc2O3)cc1 | -1% | -10% | -22% | nt | nt
C#CCOCCOCCOCCNc1nc(N2CCN(C(=O)[C@H](Cc3cc4ccccc4[nH]3)n3cc([C@@H](N)C(C)CC)nn3)CC2)nc(N2CCN(C(=O)[C@H](CCCCN)n3cc([C@@H](N)CO)nn3)CC2)n1 (some centres undefined) | 5% | nt | nt | -6% | 15%
O=C(Nc1nc(-c2cccs2)cs1)c1ccc([N+](=O)[O-])o1 | 0% | 21µM* | ? | nt | nt
CCCN1CCN(CCCNC(=O)c2ccc3nc(N4CCC(C)CC4)sc3c2)CC1 | nt | ? | -20% | ? | -6%
CN1C(=O)C2(OCC(CO)([N+](=O)[O-])CO2)c2ccccc21 (centres undefined) | nt | 1% | -5% | 12% | 31%
COc1ccc(CC2(CO)CCN(S(=O)(=O)c3c(C)nn(C)c3Cl)CC2)cc1 | 6% | -10% | -14% | -2% | 44%
O=C(CCSc1ccc(Br)cc1)Nc1cccnc1 | 3% | 23µM* | 14% | -4% | 11%
O=C(CCNS(=O)(=O)c1ccccc1C(F)(F)F)NNC(=O)c1csc(N2CCOCC2)n1 | nt | -25% | -6% | nt | nt
O=C(CS(=O)(=O)c1ccccc1)Nc1nnc(-c2cccs2)o1 | 9% | -17% | -15% | nt | nt
CCC(C(=O)NCCC1=CCCCC1)c1ccccc1 (centres undefined) | -4% | 15µM* | ? | -19% | 45%
CN(C)CCCCSC(=N)N | -3%[56.1 µM] | -26% | 1% | 0% | 11%
CCn1c(CCNC(=O)c2cccs2)nnc1SCC(=O)NC1CCCCC1 | 2% | -6% | -1% | 1% | -1%
COCCn1c(C)cc(C(=O)COC(=O)c2cccnc2SC)c1C | 7% | 16µM* | ? | nt | nt
O=C1OCCC1Sc1nc2ccccc2c(=O)n1Cc1ccc(F)cc1 (centres undefined) | 5% | -15% | -4% | 8.9µM* | 4µM*
CCN1CCN(c2ccc(S(=O)(=O)N3CCOCC3)cc2NC(=O)c2cccc([N+](=O)[O-])c2)CC1 | -1% | -13% | -1% | nt | nt
CC(OC(=O)c1ccccn1)C(=O)Nc1ccc(C(F)(F)F)cc1 (centres undefined) | -1% | -9% | -26% | nt | nt
CSC(=S)N/N=C/c1ccc(Br)cc1 | 2% | 17% | -29% | 1.8µM* | 0.32µM*
SMILES | TDP1 block | TDP1 cell noCPT | DT40 TDP1 CPT | Gal4-VP16 FLuc | RORgamma inh
Cc1csc(N(C(=O)c2ccc(S(=O)(=O)N(C)C)cc2)c2ccccc2)n1 | 1% | -26% | -22% | 2% | -3%
COc1ccccc1NC(=O)/C(=C\c1cccnc1)NC(=O)c1ccccc1 | 3% | -11% | -1% | 3% | 0%
O=C1COc2cc(S(=O)(=O)NCc3ccco3)c(Cl)cc2N1 | 56µM* | ? | 18µM* | nt | nt
Cc1cccc(-n2[nH]c3c4c(ccc3c2=O)C(=O)c2ccccc2C4=O)c1 | 5% | ? | 21µM* | -5% | -27%
COC(=O)c1cc2c(ccn2-c2ccc(F)cc2)n1Cc1cccc(OC)c1 | 8% | 16µM* | 7.3µM* | 7% | 7%
Cc1ccc(CN(c2ccc(C(=O)N3CCc4ccccc4C3)cc2)S(C)(=O)=O)cc1 | 2% | 15µM* | ? | 2% | 18%
C=C(C)C1CC=C(CN2CCC(C(=O)OCC)CC2)CC1 (centres undefined) | -6% | -10% | -1% | -3% | 18%
CCN(CC)C(=O)C1=C(C)N(CCCN2CCCC2=O)C(=O)C(CC(=O)NCCc2ccccn2)C1 (centres undefined) | nt | 2% | -3% | nt | nt
CCCOc1ccc(-c2cc3onc(-c4ccccc4)c3c(=O)n2C)cc1 | -3% | 18µM* | 26µM* | nt | nt
N=C1SCC(=O)N1c1ncc(Cc2ccccc2Cl)s1 | 9% | ? | ? | 0.71µM* | 126µM*
CCOC(=O)N1CCC(N2Cc3cccc(C(=O)N4CCN(C5CCCCC5)CC4)c3C2=O)CC1 | -2% | 1% | 0% | 1% | 10%
Cc1ccccc1-c1cc(C(=O)NCc2ccco2)nn1CC1CC(c2cccc([N+](=O)[O-])c2)=NO1 (centres undefined) | 3% | ? | 16µM* | nt | nt
CC(OC(=O)C1=NNC(=O)CC1)C(=O)Nc1ncc(Cl)cc1Cl (centres undefined) | -1% | -7% | -9% | 7% | 12%
Cc1ccccc1NC(=O)CCC(=O)OCC(=O)c1ccc(-c2ccccc2)cc1 | 7% | -13% | ? | 10µM* | 7.9µM*
COc1ccc(-c2nc3ccccc3c(=O)n2Cc2ccccc2)cc1OCc1ccc(NC(C)=O)cc1 | 3% | nt | nt | nt | nt
COc1ccc(OC)c(-c2csc(NC(=O)Cc3ccccc3)n2)c1 | nt | ? | ? | 22% | 19%
COCCN1CCn2c(nc3cc(NC(C)=O)ccc32)C1 | nt | 8% | 10% | -6% | -1%
Nc1sc(-c2ccccc2)cc1-c1n[nH]c(=S)n1C1CCCCC1 | -5% | 2.6µM* | 16µM* | ? | 2.2µM*
Cc1cccc(OCc2nnc(SCC(=O)Nc3ncc(C)s3)o2)c1 | 3% | 0% | 8% | -2% | ?
Cc1cccn2cc(COc3cccc([N+](=O)[O-])c3)nc12 | 2% | -4% | 4% | 0% | 1%
Cc1cc(NS(=O)(=O)c2ccc(NC(=O)c3cc(-c4cccnc4)nc4ccc(Cl)cc34)cc2)no1 | 2% | 8% | 15% | -12% | 3%
COc1ccc(C(=O)Oc2cccc(/C=N/NC(N)=S)c2)cc1 | 2% | ? | ? | 10µM* | 16µM*
CN(C)C(=O)c1cccc(-c2cnc3c(NC=O)cc(-c4ccccc4N(C)C)cn23)c1 | nt | 16µM* | 23µM* | nt | nt
